Laboratory results published in PubChem BioAssay (Tox21).
“And” between values parts separate entries of the source, which are not always exact repeats. Equal values may be shown once. Inconclusive results are not listed. The source made the active and inactive calls. The call rests on the fitted dose curve; in most records, active means well fitted curve in the direction sought with a large enough effect in the repeat runs; inconclusive means weak or mixed curves; inactive means no such curve, though single readings can be large; an effect the other way counts as inactive or inconclusive.

Legend:
[1] = A CellTox Green Cytotoxicity Assay to monitor cytotoxicity in HEK293 cells - 40 hour (AID 1224871); further: nearly all actives have a fitted effect of over 45% in size
Method in brief: (§1)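 Tox21 screen in HEK293: membrane-impermeant cyanine dye fluoresces on binding dead-cell DNA; compound pinned 5 h post-seeding, plates held at 37 C, signal read repeatedly through 40 h.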

[2] = qHTS RealTime-Glo MT Cell Viability Assay in HEK293 cells - 16 hour (AID 1224872); further: top concentration of the series differs between compounds; nearly all actives have a fitted effect of over 50% in size
Method in brief: (§2)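 HEK293 cells were seeded at 600 cells/well together with NanoLuc luciferase and cell-permeant prosubstrate, preincubated 5 h at 37 C/5% CO2, then given compound in DMSO by pintool. Luminescence from viable-cell prosubstrate reduction was read repeatedly over 40 h.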

[3] = qHTS RealTime-Glo MT Cell Viability Assay in HepG2 cells - 8 hour (AID 1224873); further: nearly all actives have a fitted effect of over 55% in size
Method in brief: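 HepG2 cells (600/well) mixed with RealTime-Glo MT reagent, settled 5 h at 37 C/5% CO2 before compound addition. Nonlytic NanoLuc luminescence from viable-cell prosubstrate reduction read repeatedly during 40 h treatment at 37 C.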

[4] = qHTS RealTime-Glo MT Cell Viability Assay in HEK293 cells - 40 hour (AID 1224874); conditions: RealTime-Glo luminescence; max response: hits give low values; further: nearly all actives have a fitted effect of over 50% in size
Method in brief: (§3)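 HEK293 + NanoLuc + prosubstrate, 600 cells/well; 5 h, 37 C/5% CO2; compound 23 nL in DMSO by pintool; 37 C; luminescence read at 0, 8, 16, 24, 32 and 40 h time points.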

[5] = A CellTox Green Cytotoxicity Assay to monitor cytotoxicity in HEK293 cells - 24 hour (AID 1224875); further: series mostly up to about 77 µM; nearly all actives have a fitted effect of over 45% in size
Method in brief: as §1

[6] = A CellTox Green Cytotoxicity Assay to monitor cytotoxicity in HepG2 cells - 16 hour (AID 1224876); further: nearly all actives have a fitted effect of over 45% in size
Method in brief: (§4)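 Measurements at 0, 8, 16, 24, 32 and 40 h of treatment captured CellTox Green fluorescence in HepG2 cells that had been co-plated with reagent and preincubated 5 h at 37 C/5% CO2.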

[7] = qHTS RealTime-Glo MT Cell Viability Assay in HepG2 cells - 32 hour (AID 1224877); further: nearly all actives have a fitted effect of over 55% in size
Method in brief: (§5)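 HepG2 cells were seeded at 600 cells/well together with NanoLuc luciferase and a cell-permeant prosubstrate, preincubated 5 h at 37 C/5% CO2, then pin-dosed with compounds in DMSO. Nonlytic luminescence from viable cells was read at each time point.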

[8] = A CellTox Green Cytotoxicity Assay to monitor cytotoxicity in HepG2 cells - 24 hour (AID 1224878); further: nearly all actives have a fitted effect of over 45% in size
Method in brief: as §4

[9] = A CellTox Green Cytotoxicity Assay to monitor cytotoxicity in HepG2 cells - 40 hour (AID 1224879); further: nearly all actives have a fitted effect of over 40% in size
Method in brief: as §4

[10] = qHTS RealTime-Glo MT Cell Viability Assay in HEK293 cells - 0 hour (AID 1224880)
Method in brief: as §3

[11] = A CellTox Green Cytotoxicity Assay to monitor cytotoxicity in HEK293 cells - 32 hour (AID 1224881); further: nearly all actives have a fitted effect of over 40% in size
Method in brief: as §1

[12] = A CellTox Green Cytotoxicity Assay to monitor cytotoxicity in HepG2 cells - 0 hour (AID 1224882); further: nearly all actives have a fitted effect of over 35% in size
Method in brief: as §4

[13] = A CellTox Green Cytotoxicity Assay to monitor cytotoxicity in HepG2 cells - 32 hour (AID 1224883); further: nearly all actives have a fitted effect of over 50% in size
Method in brief: as §4

[14] = A CellTox Green Cytotoxicity Assay to monitor cytotoxicity in HEK293 cells - 8 hour (AID 1224884); further: nearly all actives have a fitted effect of over 35% in size
Method in brief: as §1

[15] = qHTS RealTime-Glo MT Cell Viability Assay in HepG2 cells - 16 hour (AID 1224885); further: nearly all actives have a fitted effect of over 50% in size
Method in brief: as §5

[16] = qHTS RealTime-Glo MT Cell Viability Assay in HEK293 cells - 24 hour (AID 1224886)
Method in brief: as §2

[17] = qHTS RealTime-Glo MT Cell Viability Assay in HEK293 cells - 8 hour (AID 1224887)
Method in brief: as §3

[18] = A CellTox Green Cytotoxicity Assay to monitor cytotoxicity in HEK293 cells - 16 hour (AID 1224888); further: nearly all actives have a fitted effect of over 35% in size
Method in brief: as §1

[19] = qHTS RealTime-Glo MT Cell Viability Assay in HepG2 cells - 0 hour (AID 1224889); further: nearly all actives have a fitted effect of over 50% in size
Method in brief: as §5

[20] = A CellTox Green Cytotoxicity Assay to monitor cytotoxicity in HepG2 cells - 8 hour (AID 1224890); further: nearly all actives have a fitted effect of over 45% in size
Method in brief: as §4
On the % scale 0 is the no-effect control and ±100 the full control effect.

CCCOC(=O)NCCCN(C)C
inactive: Potency [1] | Potency [2] | Potency [3] | max response [4] 3.11% and 1.66% | Potency [5] | Potency [6] | Potency [7] | Potency [8] | Potency [9] | Potency [10] | Potency [11] | Potency [12] | Potency [13] | Potency [14] | Potency [15] | Potency [16] | Potency [17] | Potency [18] | Potency [19] | Potency [20]

Cc1nnc(NS(=O)(=O)c2ccc(N)cc2)s1
inactive: Potency [1] | Potency [2] | Potency [3] | max response [4] -1.44% and 9.25% | Potency [5] | Potency [6] | Potency [7] | Potency [8] | Potency [9] | Potency [10] | Potency [11] | Potency [12] | Potency [13] | Potency [14] | Potency [15] | Potency [16] | Potency [17] | Potency [18] | Potency [19] | Potency [20]

OCC(CO)(CO)CO
inactive: Potency [1] | Potency [2] | Potency [3] | max response [4] 2.43% and 2.9% | Potency [5] | Potency [6] | Potency [7] | Potency [8] | Potency [9] | Potency [10] | Potency [11] | Potency [12] | Potency [13] | Potency [14] | Potency [15] | Potency [16] | Potency [18] | Potency [19] | Potency [20]

OCCOCCOCCOCCOCCO
inactive: Potency [1] | Potency [2] | Potency [3] | max response [4] 2.45% and 0.674% | Potency [5] | Potency [6] | Potency [7] | Potency [8] | Potency [9] | Potency [10] | Potency [11] | Potency [12] | Potency [13] | Potency [14] | Potency [15] | Potency [16] | Potency [18] | Potency [19] | Potency [20]

CN=C(NC#N)NCCSCc1nc[nH]c1C
inactive: Potency [1] | Potency [2] | Potency [3] | max response [4] 4.13% and 1.71% | Potency [5] | Potency [6] | Potency [7] | Potency [8] | Potency [9] | Potency [10] | Potency [11] | Potency [12] | Potency [13] | Potency [14] | Potency [15] | Potency [16] | Potency [18] | Potency [19] | Potency [20]

N[C@@H](Cc1cc(I)c(Oc2ccc(O)c(I)c2)c(I)c1)C(=O)O
inactive: Potency [1] | Potency [2] | Potency [3] | max response [4] -20.1% and -17.6% | Potency [5] | Potency [6] | Potency [7] | Potency [8] | Potency [9] | Potency [11] | Potency [12] | Potency [13] | Potency [14] | Potency [15] | Potency [16] | Potency [18] | Potency [19] | Potency [20]
